Activity increase over dofetilide control, less the hit threshold data for 48 compounds are collected here from PubChem BioAssay AID1835 (Johns Hopkins Ion Channel Center, 2009).

In all, about 2,400 compounds went through this assay and about 750 (31%) were called active. Some of the results follow. Values without a mark were called inactive.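 The calls were made as follows: active = median signal gain over dofetilide-blocked control wells reaching their mean plus 3 SD, so readout 1 at least 0; inactive = the rest.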

The assay deals with Voltage-gated inwardly rectifying potassium channel KCNH2 (Homo sapiens) (UniProt Q12809). Put plainly: modulators restoring hERG flux under dofetilide – cell-based, thallium flux, duplicate retest, dofetilide IC70, confirmation (AID 1835). The settings on record: hERG cell line, FluxOR thallium flux, dofetilide-blocked; at 10 µM; active compounds read high. In general terms: Block of hERG is tested as a sign of cardiac risk.
Voltage-gated inwardly rectifying potassium channel KCNH2 (Homo sapiens), sequence (Q12809 whole entry, looked up): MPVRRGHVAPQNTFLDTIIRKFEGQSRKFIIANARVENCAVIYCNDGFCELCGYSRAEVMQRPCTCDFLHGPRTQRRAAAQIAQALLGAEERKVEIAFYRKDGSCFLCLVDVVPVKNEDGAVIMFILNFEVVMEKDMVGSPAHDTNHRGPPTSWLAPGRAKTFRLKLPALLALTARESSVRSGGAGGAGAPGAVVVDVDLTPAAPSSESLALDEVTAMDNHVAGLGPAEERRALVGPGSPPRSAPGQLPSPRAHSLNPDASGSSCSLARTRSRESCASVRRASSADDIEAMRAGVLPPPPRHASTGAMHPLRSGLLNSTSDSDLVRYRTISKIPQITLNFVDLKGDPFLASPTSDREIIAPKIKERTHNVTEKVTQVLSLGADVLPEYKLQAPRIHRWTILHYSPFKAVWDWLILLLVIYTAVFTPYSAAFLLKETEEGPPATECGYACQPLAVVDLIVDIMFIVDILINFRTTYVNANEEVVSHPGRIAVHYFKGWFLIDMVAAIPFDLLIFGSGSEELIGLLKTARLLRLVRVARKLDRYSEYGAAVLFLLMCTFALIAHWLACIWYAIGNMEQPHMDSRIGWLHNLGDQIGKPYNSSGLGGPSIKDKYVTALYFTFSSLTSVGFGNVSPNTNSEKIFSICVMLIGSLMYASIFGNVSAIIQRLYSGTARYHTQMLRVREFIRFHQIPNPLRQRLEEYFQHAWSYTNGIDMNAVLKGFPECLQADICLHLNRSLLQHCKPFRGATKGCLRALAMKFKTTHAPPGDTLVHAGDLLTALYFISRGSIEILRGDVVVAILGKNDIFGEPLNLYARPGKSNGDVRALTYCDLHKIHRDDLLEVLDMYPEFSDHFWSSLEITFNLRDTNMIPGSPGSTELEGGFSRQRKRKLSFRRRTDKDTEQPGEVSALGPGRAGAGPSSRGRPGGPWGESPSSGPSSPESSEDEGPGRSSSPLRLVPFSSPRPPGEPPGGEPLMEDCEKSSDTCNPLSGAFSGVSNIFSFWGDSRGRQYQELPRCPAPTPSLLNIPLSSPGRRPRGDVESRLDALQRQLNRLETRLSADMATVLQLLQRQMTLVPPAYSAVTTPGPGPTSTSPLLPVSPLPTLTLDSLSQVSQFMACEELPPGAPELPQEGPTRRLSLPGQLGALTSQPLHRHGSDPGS
`O=C(NC(=S)Nc1cccnc1)c1cc2ccccc2o1`: the activity increase over dofetilide control, less the hit threshold is 21% (active). As for `CCN(c1ccccc1)S(=O)(=O)c1ccc(NC(=S)NC(=O)c2ccc(Br)o2)cc1`, the figure is 20% (active); as for `Cc1ccccc1C(=O)NC(=S)Nc1sc2c(c1C#N)CCC(C)C2` (stereo not drawn), -13%. For `CCCN(CCC)C(=S)NC(=O)c1ccc(-c2ccccc2)cc1`, the activity increase over dofetilide control, less the hit threshold was 97% (active). As to `CCn1nnnc1SCC(=O)N1c2ccccc2Sc2ccccc21`, the activity increase over dofetilide control, less the hit threshold was -17%. In the case of `C/C(=N\Nc1cc(N2CCOCC2)ncn1)c1cccc([N+](=O)[O-])c1`, the activity increase over dofetilide control, less the hit threshold was -24%.

With `COC(=O)CCn1[nH]c(=O)c2ccccc2c1=O`, the activity increase over dofetilide control, less the hit threshold is -2%. Consider `COc1ccc(NC(=O)N2CCN(c3ccc([N+](=O)[O-])cc3)CC2)cc1OC`, for which the activity increase over dofetilide control, less the hit threshold was -14%. Regarding `CCOc1ccc(-c2c(=O)n(O)c3ccccc3[n+]2[O-])cc1`, the activity increase over dofetilide control, less the hit threshold was 74% (active). On to `CC(NC(=O)COC(=O)C1CCC1)c1ccccc1` (stereo not drawn), for which the activity increase over dofetilide control, less the hit threshold was -6%. On to `COC(=O)C1CCCN1C(=O)COc1ccc(Cl)cc1Br` (stereo not drawn), for which the activity increase over dofetilide control, less the hit threshold was -7%. Take `CCOC(=O)c1c(NS(=O)(=O)Cc2ccccc2)sc2c1CCCC2`: the activity increase over dofetilide control, less the hit threshold is 69% (active). Take `Cc1ccc(C)c(OCc2cc(C(=O)N3CCNC(=O)C3)no2)c1`: the activity increase over dofetilide control, less the hit threshold is -7%. As for `COC(=O)c1ccc(C2C(C#N)=C(N)Oc3cc(O)ccc32)cc1` (stereo not drawn), the activity increase over dofetilide control, less the hit threshold is 69% (active). As for `Cc1ccc(C)n1-n1c(C)nc2scc(-c3ccccc3)c2c1=O`, the figure is -20%; as for `CC(C)OC(=O)C1CC(C)(O)C(=O)C(C(=O)OC(C)C)C1c1ccc([N+](=O)[O-])cc1` (stereo not drawn), -22%. As for `O=C1c2ccccc2C(=O)N1Cc1nc2ccccc2c(=O)n1CCCn1ccnc1`, the figure is -25%; as for `Oc1c(N=NC(=S)Nc2ccccc2F)c2ccccc2n1Cc1ccc(F)cc1`, 32% (active).

`Cc1ccc(CNC(=O)c2ccc(CNc3c(N4CCCC4)c(=O)c3=O)cc2)cc1`: the activity increase over dofetilide control, less the hit threshold is -7%. `O=c1cc(CN2CCN(S(=O)(=O)c3ccc4c(c3)OCCO4)CC2)c2ccc(O)cc2o1`: the activity increase over dofetilide control, less the hit threshold was -5%. As for `CC1=C(C)CS(=O)N(c2ccc(S(N)(=O)=O)cc2)C1` (stereo not drawn), the figure is -3%; as for `COc1ccc(NC(=O)c2ccc(COCC(F)(F)C(F)F)cc2)cc1`, -14%. With `CNC(=O)CSc1nnc(-c2ccco2)n1-c1ccc(C)cc1`, the activity increase over dofetilide control, less the hit threshold is -10%.

In the case of `C=CCNC(=S)NC(=O)c1ccc(C)c(Br)c1`, the activity increase over dofetilide control, less the hit threshold is -8%.

With `CCOC(=O)C(=CNc1cc(C)ccc1[N+](=O)[O-])C(=O)OCC`, the activity increase over dofetilide control, less the hit threshold was -17%.

Take `Cc1ccc(C(=O)NC(=S)N(C)C2CCCCC2)cc1`: the activity increase over dofetilide control, less the hit threshold was 27% (active).

`CN1CCN(S(=O)(=O)c2cccc(S(=O)(=O)c3ccc(Cl)cc3)c2)CC1`: the activity increase over dofetilide control, less the hit threshold was -10%.

For the compound `CCC(NS(=O)(=O)c1ccc(OC)cc1)C(=O)O` (stereo not drawn), the activity increase over dofetilide control, less the hit threshold was -13%. As for `O=C(Nc1ccc(NC(=O)C2CC2)nc1)c1cccs1`, the figure is -21%. On to `Cc1cccc(C(=O)NC(=S)NNC(=O)COc2c(C)cccc2C)c1`, for which the activity increase over dofetilide control, less the hit threshold was -12%. Consider `O=C(NC(=S)Nc1ccc(N2CCCCC2)cc1)c1cccs1`, for which the activity increase over dofetilide control, less the hit threshold was -2%. For `Nc1nonc1C(=O)N1CCCC1`, the activity increase over dofetilide control, less the hit threshold was -9%. With `Cc1ccccc1NC(=O)CN1C(=O)S/C(=C\c2ccc(-c3cc(C(=O)O)ccc3C)o2)C1=O`, the activity increase over dofetilide control, less the hit threshold is -3%. As for `Cn1c(=S)[nH]c2sc3c(c2c1=O)CCC(C(C)(C)C)C3` (stereo not drawn), the activity increase over dofetilide control, less the hit threshold is 59% (active). Regarding `O=C(NC(=S)Nc1ccccn1)c1cc(-c2ccccc2)nc2ccccc12`, the activity increase over dofetilide control, less the hit threshold was 1% (active). Turning to `COc1cc(C2c3c(n[nH]c3C)C(=O)N2c2ccc(C)cc2)ccc1O` (stereo not drawn), the activity increase over dofetilide control, less the hit threshold is -15%.

For the compound `CCn1c(O)c(N=NC2=NC(=O)CS2)c2ccccc21`, the activity increase over dofetilide control, less the hit threshold was 3% (active).

`CC1=Nc2ccc(C)cc2/C1=C/c1c(N)n2c(S(=O)(=O)C(C)C)nsc2nc1=O`: the activity increase over dofetilide control, less the hit threshold is -5%.

For the compound `C/C(=N\Nc1nc(C)c(C)s1)c1ccc([N+](=O)[O-])cc1`, the activity increase over dofetilide control, less the hit threshold is 22% (active).

For `COc1ccc(-c2cc(C(F)(F)F)nc(N3CCCCC3)n2)cc1OC`, the activity increase over dofetilide control, less the hit threshold is -19%. In the case of `COc1ccc(-n2c(SCC#N)nnc2-c2cccnc2)cc1` it was -26%; in that of `CCn1c(SC(C)C(=O)O)nc2sc3c(c2c1=O)CCC3` (stereo not drawn), 7% (active); in that of `COc1ccc(C)cc1NC(=O)Nc1ccc(C(=O)N2CCCC2)cc1`, -5%. As for `Cc1[nH]c(=S)c(C#N)c(C)c1Cc1ccc(Cl)cc1Cl`, the figure is -12%. As for `O=C(NC(=S)NCCC1=CCCCC1)c1ccc(Br)o1`, the activity increase over dofetilide control, less the hit threshold was 27% (active). Consider `CN(C)CCCN=C(NO)c1ccc(Cl)cc1Cl`, for which the activity increase over dofetilide control, less the hit threshold is 4% (active).

Take `CCOC(=O)NC(=O)/C(C#N)=N\Nc1ccc(Cl)cc1`: the activity increase over dofetilide control, less the hit threshold is -17%.

For the compound `COc1cc(OC)cc(C(=O)NNC(=O)C(=O)Nc2cc(OC)c(Cl)cc2OC)c1`, the activity increase over dofetilide control, less the hit threshold is 68% (active).
